High-throughput results from PubChem.
HPGD inh – inhibitors of human 15-hydroxyprostaglandin dehydrogenase (HPGD). purified HPGD, NADH fluorescence kinetic, PGE2 substrate. Potency, µM, usual class: inhibitors. 4.3% of 150,000 active. AID 894; active = well fitted inhibition curve with a large enough effect, not every such curve was filed as active; inconclusive = small, poorly fitted or top-dose-only effect, or another doubt; inactive = no such curve, though single readings can be large or run the other way
Target sequence (P15428 whole entry, looked up): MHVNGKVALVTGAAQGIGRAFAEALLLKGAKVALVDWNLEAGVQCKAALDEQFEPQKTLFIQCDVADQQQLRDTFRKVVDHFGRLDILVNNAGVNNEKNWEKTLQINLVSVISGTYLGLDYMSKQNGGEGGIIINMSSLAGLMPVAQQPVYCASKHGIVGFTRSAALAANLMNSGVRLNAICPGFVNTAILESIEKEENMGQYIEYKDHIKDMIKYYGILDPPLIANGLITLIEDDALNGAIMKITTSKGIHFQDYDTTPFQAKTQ
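20 nM HPGD preincubated 15 min at room temperature with compound in 50 mM Tris-HCl pH 8, 0.01% Tween 20. Started with 1 mM NAD+ and 30 uM prostaglandin E2; NADH fluorescence (360/450 nm) read 5 times over 30-s intervals, last minus first.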
HTT cytoprotect – Huntington cell model cytoprotection by ATP luminescence; PC12 HTT-Q103 induced, cytoprotection, ATP luminescence, 40 h; Potency, µM (doses to about 56.4 µM), hits mostly activators; 0.14% of 230,000 active; note: nearly all actives have a fitted effect of over 45% in size
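Cells were plated at 1500 per well in phenol red-free DMEM with 5% equine and 5% calf serum. Tebufenozide (100 nM final) and compounds were added, then ATPlite reagent, and luminescence was read.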
RGS12 GoLoco inh – RGS12 GoLoco-Gai1 interaction inhibition | Potency, µM (top dose mostly 61.6 µM), usual class: inhibitors | Gai1:RGS12 GoLoco peptide FP, rhodamine, 10 min | 0.44% of 230,000 active | AID 880 | P63096; active = well fitted inhibition curve with a large enough effect, not every such curve was filed as active; inactive = no such curve, though single readings can be large or run the other way; note: nearly all actives have a fitted effect of over 30% in size
Target sequence (P63096 whole entry, looked up): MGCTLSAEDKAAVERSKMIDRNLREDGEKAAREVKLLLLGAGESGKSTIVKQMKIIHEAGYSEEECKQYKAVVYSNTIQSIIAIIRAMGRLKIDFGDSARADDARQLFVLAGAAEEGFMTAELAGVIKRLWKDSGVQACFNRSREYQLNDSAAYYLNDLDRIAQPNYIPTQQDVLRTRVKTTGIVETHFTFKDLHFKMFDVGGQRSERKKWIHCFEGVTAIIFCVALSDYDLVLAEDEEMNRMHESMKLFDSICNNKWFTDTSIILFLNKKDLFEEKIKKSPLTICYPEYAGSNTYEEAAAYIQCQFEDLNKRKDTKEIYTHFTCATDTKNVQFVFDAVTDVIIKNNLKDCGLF
HttQ103 aggreg – reduces HttQ103-GFP aggregates in PC12 cells; AID 1688; 1.1% of 220,000 active; Potency, µM (titrated, usually from 46.1 µM), actives largely listed as inhibitors; PC12 HttQ103-GFP aggregates, Acumen cytometry, 40 h; note: nearly all actives have a fitted effect of over 60% in size
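Quantitative HTS on tebufenozide-induced (100 nM) PC12 cells stably expressing polyQ103 Huntingtin exon 1–GFP. Reduction of bright GFP aggregates, detected by laser scanning cytometry after lysis, identified actives across the titration.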
PNC assembly inh – inhibitors of perinucleolar compartment assembly; PC3M PTB-GFP, PNC prevalence imaging, 16 h; stronger effect = lower value; activity change (PNC), negative = inhibition, % at 10 µM; 3.1% of 140,000 active;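 active = readout at or below -70, meaning at least 70% loss of cells showing the perinucleolar compartment, a nuclear body marking cancer cells; inconclusive = readout between -30 and a set limit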
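Compounds are pinned in duplicate onto adhered PC3M cells stably expressing GFP-tagged PTB and incubated 16 h at 37 C. Cells are then fixed, nuclei stained with Hoechst, and PNC-positive cells counted.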
ALDH1A1 block – ALDH1A1 (human) enzyme inhibition | AID 1030 | Potency, µM (top dose mostly 75.3 µM), most hits filed as inhibitors | 7.3% of 220,000 active | P00352 | Purified ALDH1A1, NADH fluorescence, propionaldehyde substrate; active = well fitted inhibition curve with a large enough effect, not every such curve was filed as active; inconclusive = small, poorly fitted or top-dose-only effect, or another doubt; inactive = no such curve, though single readings can be large or run the other way
Numbers stand for hits; . = inactive; ? = inconclusive; / = not tested or not shown; [ ] = remark or other dose. Hits are enriched below; roughly 11% of the tested compounds scored in any of these assays. Unless noted, calls come from the whole dose curve; as a rule, active = well fitted curve in the direction sought with a large enough effect; inconclusive = small, poorly fitted or top-dose-only effect, or another doubt; inactive = no such curve, though single readings can be large; an effect the other way counts as inactive or inconclusive.

SMILES | HPGD inh | HTT cytoprotect | RGS12 GoLoco inh | HttQ103 aggreg | PNC assembly inh | ALDH1A1 block
C=CCN(CC=C)S(=O)(=O)c1ccc(NC(=S)NC(=O)c2ccco2)cc1 | . | . | . | . | . | 22.4µM
O=C(Cn1nnc(-c2ccc(CN3CCOCC3)cc2)n1)N(c1ccccc1)c1ccccc1 | / | .[10 µM] | . | ? | / | 11.2µM
CCC/C=C(\CCC)C(NS(=O)(=O)c1ccc(C(F)(F)F)cc1)c1ccc(-c2ccccc2)cc1 (configuration not stated) | . | . | . | / | / | 22µM
CNc1nnc(-c2ccc(N(C)C)cc2)s1 | ? | .[10 µM] | . | . | -95.2 | ?
O=C(NCc1cccnc1)c1cccc2c1C(=O)N(C1CCCCC1)C2 | . | .[10 µM] | . | . | -100.0 | .
CC1(C)Cc2c(sc3c2c(=N)n(Cc2ccco2)c(=O)n3CC(=O)Nc2ccc(Cl)cc2)CO1 | . | .[0.074 µM] | . | ? | . | 20µM
COc1c(Cl)cc(C(=O)Nc2ccccc2C(=O)O)cc1Cl | 14µM | . | . | ? | . | 13µM
O=C(/C=C/c1ccco1)N1CCN(S(=O)(=O)c2cccs2)CC1 | / | .[10 µM] | . | .[9.22 µM] | / | 7.1µM
C=CC(=O)OCCOCCOC(=O)C=C | . | . | . | / | / | 25.1µM
COc1ccccc1C(=O)NCC(=O)N/N=C/c1cc(Br)ccc1OCc1ccccc1 | . | .[10 µM] | . | . | . | .
O=C(CSc1nc2nc3c(cc2c(=O)n1-c1ccccc1)CCCC3)Nc1cccc2ccccc12 | . | .[10 µM] | . | . | . | 7.9µM
CCS(=O)(=O)Nc1ccc(NC(C)=O)cc1 | 25.1µM | . | . | . | . | .
CCN1C(=O)[C@H]2[C@H]3[C@H](O)[C@H](O)C/C(=N/OCC[C@H]4C=C[C@H](OC(C)=O)[C@@H](COC(C)=O)O4)[C@@H]3CC[C@@H]2C1=O | / | .[10 µM] | / | / | / | .[13.5 µM]
CCOc1ncccc1C(=O)OCc1ccc(C(=O)OC)cc1 | . | .[10 µM] | . | ? | . | ?
O=C(c1ccccc1)N1CCC(c2nc(-c3ccc(S(=O)(=O)NCC4CCCO4)cc3)no2)CC1 (configuration not stated) | . | . | . | 6.31µM | ? | ?
CCCCCCN(C(=O)CCCCCN1C(=O)NC(c2ccc3ccccc3c2)C(C(=O)OCc2ccccc2)=C1C)C(C(=O)NCCCC)c1ccc(OCC(=O)OC)c(C(=O)OC)c1 (configuration not stated) | . | . | . | / | / | .
CC(=O)N1N=C(c2ccco2)CC1c1cccs1 (configuration not stated) | . | .[10 µM] | . | ? | . | 3.55µM
COc1ccccc1N1C(=N)S/C(=C\c2ccc(-c3ccccc3C(=O)O)o2)C1=O | 25µM | / | . | . | . | ?
CCc1cc2c(nc1CC)CCN(CC/C(C)=N/O[C@@H](C)c1cn([C@@H]3COC[C@@H]3O)nn1)C2 | / | .[10 µM] | / | / | / | .[13.5 µM]
COc1ccccc1C1C2CCCCC2(O)CCN1CC(=O)Nc1ccccc1 (configuration not stated) | . | .[0.074 µM] | . | ? | -103.7 | ?
CN(C)C1C(=O)C(C(N)=O)=C(O)[C@@]2(O)C(=O)C3=C(O)c4c(O)ccc(Cl)c4[C@@H](O)C3C[C@@H]12 (some centres not stated) | . | / | . | / | / | .
COc1ccccc1-c1cc(NCc2ccccc2)ncn1 | / | . | . | / | / | ?
Cc1cc2nc(CS)[nH]c2cc1C | / | .[10 µM] | . | .[9.22 µM] | / | /
S=c1[nH]c2ccccc2s1 | 25.1µM | . | . | / | / | 11.2µM
O=C(O)[C@H]1CCCNC1 | . | . | . | / | / | .
SMILES | HPGD inh | HTT cytoprotect | RGS12 GoLoco inh | HttQ103 aggreg | PNC assembly inh | ALDH1A1 block
O=c1c2nnn(Cc3ccc(Cl)cc3)c2ncn1Cc1ccc(F)cc1 | 28.2µM | .[10 µM] | . | . | . | .
COc1ccc(NC(=O)CCN2C(=O)[C@@H]3[C@H](C2=O)[C@H]2C=C[C@@H]3C2)cc1 | / | .[10 µM] | . | .[9.22 µM] | / | /
O=[N+]([O-])c1nn(-c2ccc3c(c2)OCCO3)n(O)c1=NCc1ccc(F)cc1 | 20µM | .[10 µM] | . | . | . | .
O=C1CCC[C@@H](C(C(=O)OCc2ccccc2)C(=O)OCc2ccccc2)C1 | / | .[10 µM] | / | / | / | .[13.5 µM]
Cc1nn(-c2ccccc2)c(Cl)c1C(=O)OC(C)C(=O)NC(=O)NC1CCCCC1 (configuration not stated) | . | . | . | 11µM | . | .
CS(=O)(=O)Nc1ccc(C2=NN(C(=O)c3ccco3)C(c3ccccc3)C2)cc1 (configuration not stated) | . | .[10 µM] | . | . | ? | 16µM
Cc1cc(/C=C2\C(=N)N3N=CSC3=NC2=O)c(C)n1Cc1ccccc1 | / | .[10 µM] | . | .[9.22 µM] | / | /
Fc1ccc(C2NC(=S)NC3=C2N2CCC3CC2)cc1 (configuration not stated) | . | . | . | . | ? | 14µM
Cn1c(Cn2nnc3ccccc32)nnc1SCC(=O)N1c2ccccc2CCc2ccccc21 | . | .[10 µM] | . | . | . | 8.91µM
Clc1ccc(-c2nc3sccn3c2/C=N/OCc2ccc(Cl)c(Cl)c2)cc1 | / | . | . | / | / | .
CC(=O)Nc1cccc(-c2csc(Nc3ccc(C)cn3)n2)c1 | . | .[10 µM] | . | . | . | .
CCCNC(=O)N1CCN(S(C)(=O)=O)CC1 | / | . | . | .[9.22 µM] | / | .
O=[N+]([O-])c1cc(S(=O)(=O)NC2=NCCCCC2)ccc1NCC1CCCCC1 | / | . | . | ? | / | ?
O=C(NN1C(=O)C2C3C=CC(C4CC34)C2C1=O)c1cccc(Cl)c1 (configuration not stated) | . | .[10 µM] | . | . | ? | .
COC(=O)C1=C(N)OC2=C(C(=O)CCC2)C1c1cccnc1 (configuration not stated) | / | .[10 µM] | . | .[9.22 µM] | / | .
CC(C)c1ccc(OCc2nc(-c3ccccn3)no2)c(Br)c1 | ? | . | . | . | . | .
COc1ccc(CCNC(=O)c2ccc(-c3cccc([N+](=O)[O-])c3)o2)cc1OC | / | . | . | .[9.22 µM] | / | 13µM
CCCCCc1nnc(NC(=O)C(=O)OCC)s1 | . | . | . | . | . | .
CC1=CC(C)(C(Cl)Cl)C(C)=CC1=O (configuration not stated) | . | .[10 µM] | . | . | -100.0 | .
CCCCC/C=C\C[C@H](O)/C=C\c1cccc(C[C@H](O)CCCCO)n1 | / | .[1.9 µM] | / | / | / | /
Cc1ccc(C(=O)c2cc([N+](=O)[O-])ccc2N2CCN(C)CC2)cc1 | . | . | . | . | . | ?
O=C(CSc1nnc(-c2ccc(Cl)cc2)n1Cc1ccco1)NCc1ccc2c(c1)OCO2 | . | . | . | . | . | ?
CNC1C(O)[C@@H]2OC(O[C@@H]3C(O)C(O)C(N)C[C@H]3N)C(N)C[C@H]2O[C@H]1O[C@@H]1OC(CO)C(N)C(O)C1O (some centres not stated) | . | . | . | / | / | .
O=C(Cc1cccs1)NNC(=O)C12CC3CC(CC(C3)C1)C2 | / | .[10 µM] | . | . | / | .
O=C(NC(=S)Nc1ccccn1)c1ccc([N+](=O)[O-])cc1 | . | .[10 µM] | . | . | -85 | .
